SMILES strings stand for the structures. Hit rate of the full screen: of about 2,000 compounds, about 250 (12%) were called active. No stated cut-off is given here; in the data, active means hERG blockade below about -20% or above about 20%; inactive means in between. What follows is part of a selection rich in actives, with near analogues and random picks from the rest.

For the assay, the target named is Voltage-gated inwardly rectifying potassium channel KCNH2 (Homo sapiens) (UniProt Q12809). In words: modulators of KCNH2 ion channel function, cellular (AID 376).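 Further: 0% = buffer alone and 100% = reference blocker.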 Conditions: hERG-expressing cells, channel activity single-concentration screen; concentration not given here.
Chain of Voltage-gated inwardly rectifying potassium channel KCNH2 (Homo sapiens) (Q12809 whole entry, looked up): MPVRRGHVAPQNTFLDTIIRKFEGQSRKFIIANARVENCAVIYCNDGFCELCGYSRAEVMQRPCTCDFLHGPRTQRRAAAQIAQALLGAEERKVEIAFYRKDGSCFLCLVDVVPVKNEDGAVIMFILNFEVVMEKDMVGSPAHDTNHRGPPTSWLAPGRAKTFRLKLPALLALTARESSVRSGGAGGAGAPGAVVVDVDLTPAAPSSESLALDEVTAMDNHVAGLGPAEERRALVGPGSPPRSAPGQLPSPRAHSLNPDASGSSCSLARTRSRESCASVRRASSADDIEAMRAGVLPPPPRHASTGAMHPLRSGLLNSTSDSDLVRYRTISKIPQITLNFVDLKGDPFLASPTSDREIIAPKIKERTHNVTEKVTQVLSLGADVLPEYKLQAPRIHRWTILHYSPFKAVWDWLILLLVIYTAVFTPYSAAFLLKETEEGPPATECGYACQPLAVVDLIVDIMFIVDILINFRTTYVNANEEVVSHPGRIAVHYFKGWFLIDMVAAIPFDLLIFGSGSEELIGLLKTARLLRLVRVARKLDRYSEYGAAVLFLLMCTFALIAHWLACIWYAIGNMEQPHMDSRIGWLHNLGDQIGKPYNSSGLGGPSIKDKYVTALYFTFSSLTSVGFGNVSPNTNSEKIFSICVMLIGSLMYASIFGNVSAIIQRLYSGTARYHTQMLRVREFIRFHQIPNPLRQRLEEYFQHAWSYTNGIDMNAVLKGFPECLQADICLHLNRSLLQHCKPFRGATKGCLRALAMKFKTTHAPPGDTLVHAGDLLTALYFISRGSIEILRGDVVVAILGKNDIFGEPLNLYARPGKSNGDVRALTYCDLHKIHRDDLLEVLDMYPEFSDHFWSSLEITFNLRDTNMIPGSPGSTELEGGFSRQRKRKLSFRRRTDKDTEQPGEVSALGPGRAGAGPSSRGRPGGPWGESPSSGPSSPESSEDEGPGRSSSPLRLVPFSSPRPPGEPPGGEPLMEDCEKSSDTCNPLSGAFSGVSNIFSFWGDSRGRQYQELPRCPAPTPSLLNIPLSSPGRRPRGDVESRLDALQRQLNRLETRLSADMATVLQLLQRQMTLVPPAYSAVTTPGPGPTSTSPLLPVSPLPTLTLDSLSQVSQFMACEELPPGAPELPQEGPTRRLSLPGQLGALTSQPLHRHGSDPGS
As to `NNC(=O)c1ccc(OCc2nc3ccccc3[nH]2)cc1`, the hERG blockade is 0.772% (inactive).

`CCCCn1cnc2c(SC)ncnc21`: the hERG blockade is -28.3% (active).

Take `CCN(CC)CC(O)c1ccc2ccc3ccccc3c2c1` (stereo not drawn): the hERG blockade was -73.4% (active).

Take `COc1ccc(C=C(C#N)C(N)=O)cc1OC`: the hERG blockade was 4.46% (inactive).

For the molecule `C[N+](C)(C)CCCSc1nc2ccccc2[nH]1`, the hERG blockade was 6.28% (inactive).

Regarding `CC1(C)N=C(N)N=C(N)N1c1cccc(OCc2cccc(N)c2)c1`, the hERG blockade is 4.96% (inactive).

Turning to `NC(Cc1ccnnc1)C(=O)O` (stereo not drawn), the hERG blockade was -0.431% (inactive).

For `CCOC(=O)Nc1nc(-c2ccccc2)c(C)s1`, the hERG blockade was 18.9% (inactive).

On to `OCCCNCc1ccncc1`, for which the hERG blockade was -7.86% (inactive).

As to `O=c1ccnc(SCc2ccc(Cl)cc2)[nH]1`, the hERG blockade was -3.26% (inactive).

With `Cc1onc(-c2c(F)cccc2Cl)c1C(=O)NC1C(=O)N2C1SC(C)(C)C2C(=O)O` (stereo not drawn), the hERG blockade is 8.23% (inactive).

`Cc1nc2cccc([N+](=O)[O-])c2n1CCCN(C)C`: the hERG blockade was 3.79% (inactive).

With `CCn1c2ccccc2c2nnc(NCCCO)nc21`, the hERG blockade is -5.84% (inactive).

Consider `Cc1ccc(CCCC(=O)O)cc1C`, for which the hERG blockade is 6.44% (inactive).

Consider `c1ccc2c(CN3CCN(Cc4c[nH]c5ccccc45)CC3)c[nH]c2c1`, for which the hERG blockade was -0.497% (inactive).

For `CC(=O)OC1CCC2(C)C(=CCC3C2CCC2(C)C(c4cc(C(F)(F)F)n(C(C)=O)n4)CCC32)C1` (stereo not drawn), the hERG blockade was 20.6% (active).

Regarding `Nc1[nH]c(=O)nc2c1ncn2C1OC(CO)C(O)C1O` (stereo not drawn), the hERG blockade was -9.03% (inactive).

On to `Cc1cc(C)c2nc3c(c(C(O)C4CCCCN4)c2c1)CCC3=Cc1ccc(Cl)cc1` (stereo not drawn), for which the hERG blockade was 8.84% (inactive).

`O=C(O)CCC(=O)c1ccc[nH]1`: the hERG blockade was 1.12% (inactive).

`O=S(=O)(O)C(CO)c1ccccc1` (stereo not drawn) (tested in a mixture with another compound): the hERG blockade is 13.2% (inactive).

Regarding `CCN(Cc1cc(Cl)cc(C)c1O)Cc1c(O)ccc2ccccc12`, the hERG blockade was 13% (inactive).

As to `O=C(O)C(Cc1cc(I)c(O)c(I)c1)C1CCCCC1` (stereo not drawn), the hERG blockade is 35.2% (active).

As to `O=CNC(Cc1cnc[nH]1)C(=O)O` (stereo not drawn), the hERG blockade was -6.41% (inactive).

For the molecule `NCCSCCc1ccccc1`, the hERG blockade is -4.22% (inactive).

`CC(C)C(N)(C(=O)O)c1ccccc1` (stereo not drawn): the hERG blockade is -5.81% (inactive).

On to `CCOC(=O)c1c2c(n3ccccc13)C(=O)c1ccccc1C2=O`, for which the hERG blockade was 8.67% (inactive).

As to `Cc1ccc(N=Nc2ccc(N)cc2C)c(S(N)(=O)=O)c1`, the hERG blockade is 23.9% (active).

Turning to `CN(CC(=O)O)CC(=O)O`, the hERG blockade is 9.14% (inactive).
